Screening data (PubChem BioAssay)
Sampled rows, rich in hits. Any-hit rate of the full collection: about 3.7%.
Sm TGR block: S. mansoni TGR enzyme inhibition; Potency, µM (series often up to 114 µM), usual class: inhibitors; Q962Y6; purified TGR, DTNB reduction, TNB absorbance 405 nm; 3% of 360,000 active; further: nearly all actives have a fitted effect of over 60% in size
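Kinetic colorimetric format: TGR-catalysed, NADPH-driven DTNB reduction monitored via TNB absorbance. Enzyme dispensed at 20 nM; compound exposure 15 min at room temperature before reaction start.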
RE007 growth inh: less growth of the S. pombe RE007 Vpr strain | S. pombe RE007 Vpr strain, BacTiter-Glo ATP luminescence, 24 h | Potency, µM (highest dose often 92.2 µM), hits mostly inhibitors | 0.21% of 360,000 active | AID 651644; active means well fitted falling curve with a large enough effect; inconclusive means small, poorly fitted or top-dose-only effect; inactive means no such curve, though single readings can be large or run the other way; further: nearly all actives have a fitted effect of over 50% in size
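Fission yeast strain RE007, carrying one chromosomally integrated HIV-1 vpr copy, was seeded at OD 0.01 in PMG+AL medium with 23 nL pinned compound. After 24 h at 30 °C and 99% humidity, viability was read by BacTiter-Glo luminescence.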
FMDV inh: antivirals against foot and mouth disease virus. FMDV antiviral cell-based qHTS. AID 1159524. 1.2% of 410,000 active. Potency, µM (highest dose often 57.9 µM), hits mostly inhibitors; calls by dose curve; tested in HEK293T cells; further: read-out not given here; nearly all actives have a fitted effect of over 45% in size
TbPYK inhibitor: inhibitors of Trypanosoma brucei pyruvate kinase; Potency, µM (top dose mostly 76.8 µM), usual class: inhibitors; AID 624173; Q57TT1; TbPYK enzyme, Kinase-Glo Plus ATP luminescence, 45 min; 0.12% of 410,000 active; further: nearly all actives have a fitted effect of over 50% in size
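Quantitative HTS: titrated library compounds versus trypanosomal pyruvate kinase in TEA buffer (pH 7.2) containing KCl, MgCl2, BSA and Tween-20. Reactions were initiated with ADP, 130 uM final. Kinase-Glo Plus luminescence was read after 45 min at RT.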
A number is an active result; n = inactive; u = inconclusive; x = not tested or not shown; [ ] = another dose, or the depositor's remark. Unless noted, the call rests on the fitted dose curve; in most records, active means well fitted curve in the direction sought with a large enough effect; inconclusive means small, poorly fitted or top-dose-only effect, or another doubt; inactive means no such curve, though single readings can be large; an effect the other way counts as inactive or inconclusive.

SMILES	Sm TGR block	RE007 growth inh	FMDV inh	TbPYK inhibitor
O=[N+]([O-])c1ccc(Sc2nnnn2-c2ccccc2)nc1	14µM	u	22µM	n
Cc1ccc2cc(CN(Cc3ccc4c(c3)OCO4)Cc3nnnn3Cc3ccco3)c(=O)[nH]c2c1C	u	n	n	n
Cc1ccc(S(=O)(=O)Nc2cc(Cl)c(O)cc2C)cc1	50µM	n	n	n
O=C(NC1CC(=O)N(c2cccc(F)c2)C1)c1ccc(S(=O)(=O)N2CCCCC2)cc1 (stereo not drawn)	n	x	n	n
CC(C)c1nnc(NC(=O)c2nc(S(=O)(=O)Cc3ccc(F)cc3)ncc2Cl)s1	25µM	n	n	n
Oc1cccc(C=Nc2cccc3ccccc23)c1O	7.9µM	n	n	u
Cc1ccc(-c2cc(C(=O)NCCN3CCOCC3)c3ccccc3n2)o1	45µM	n	n	n
Cc1cccc(N=Cc2[nH]c3ccc(Br)c(Cl)c3c2O)c1	u	n	n	n
COc1ccccc1-c1n[nH]c(=S)n1Cc1ccco1	40µM	x	x	x
CCOc1ccc(CN(C)C(=O)CCNC(=O)c2ccco2)cc1	n	n	n	n
Cc1cccnc1-c1cccc2c1OC(CNC(=O)/C=C/c1cccs1)C2 (stereo not drawn)	x	x	n	x
COc1ccccc1NC(=O)Cn1c(CCC(=O)O)ccc1-c1ccc(C)cc1	n	n	n	n
CC(C)c1nnc(NC(=O)c2nc(SCc3ccc(F)cc3)ncc2Cl)s1	n	x	n	n
COc1ccc(CNC(=O)C2CCN(S(=O)(=O)N3CCCC3)CC2)c(OC)c1	n	n	n	n
COc1ccc(Cl)cc1NC(=O)c1sc2nc3n(c(=O)c2c1C)CCC3	n	x	n	n
CN(C)c1ccc(C=C2C(=O)NC(=O)NC2=O)cc1[N+](=O)[O-]	n	n	n	u
CN(C)c1ccc(-c2cncnc2Nc2ccc(F)cc2)cc1	x	x	n	x
CC(=O)OCC1=C(C(=O)O)N2C(=O)C(NC(=O)CCn3nc(C(F)(F)F)c(Br)c3C3CC3)C2SC1 (stereo not drawn)	22µM	n	n	n
COCCCNC(=O)/C(C#N)=C/c1c(N2CCN(c3ccccc3)CC2)nc2c(C)cccn2c1=O	35.5µM	n	n	n
Cc1nnc(SCC(=O)N2c3ccccc3C(C)(c3ccccc3)CC2(C)C)s1 (stereo not drawn)	n	n	40µM	n
C/C(=N\NC(=S)Nc1cc(S(=O)(=O)N2CCOCC2)ccc1Cl)c1ccccc1F	n	n	13µM	n
O=C(/C=C/NCC(=O)c1ccccc1)c1ccc(Br)cc1	20µM	n	n	n
Cc1ccc(CNC(=O)c2cc3c(C)nc4ccccc4c3o2)cc1	n	n	12.6µM	n
Cc1nc([N+](=O)[O-])c(Br)n1CC(=O)c1cccc([N+](=O)[O-])c1	2µM	n	32µM	n
CC(C)(C)c1ccc(C(=O)Nc2cccnc2)cc1	n	n	n	n
SMILES	Sm TGR block	RE007 growth inh	FMDV inh	TbPYK inhibitor
c1ccc(C2[C@H]3CN(CC4CCCCC4)[C@H](c4ccccc4)C34CC2(c2cccnc2)C4)cc1 (stereo partly drawn)	45µM	n	n	n
CC(C)(C)OC(=O)N1CCC(c2c(C(=O)NCc3ccccc3)cnn2-c2cccc(F)c2)CC1	n	x	n	n
CCn1cc(CN2Cc3ccccc3OC(c3ccccc3OC)C2)c(C)n1 (stereo not drawn)	x	x	n	x
CN(C)S(=O)(=O)c1cccc(NC(=S)N/N=C/c2ccco2)c1	39.8µM	n	n	n
C/C(=N\Nc1ccc(C)c(Cl)c1)c1cccnc1	14µM	n	n	n
CCc1ccc(N2NC(=O)/C(=C/C=C/c3ccco3)C2=O)cc1	u	n	n	n
Cc1ccc(CNc2nc(CN3CCSCC3)nc3ccccc23)o1	x	x	n	x
NCCC(O)C(=O)NC1C[C@@H](N)[C@H](O[C@@H]2OC(CN)C(O)C(O)C2O)C(O)[C@H]1O[C@H]1OC(CO)C(O)C(N)C1O (stereo partly drawn)	x	x	n	x
CCOC(=O)C1CCN(/C=C2/C(=O)NC(=S)N(c3cccc(OC)c3)C2=O)CC1	n	n	n	n
CCOc1ccc(C(C)=O)cc1CSC(=N)N	n	n	n	n
Cc1c(C(=O)N(CCO)C(C)C)cnn1-c1ncc2c(n1)-c1ccccc1CCC2	x	x	n	x
CS(=O)(=O)c1ccc(C(=O)NCCN2C(=O)S/C(=C\c3cccnc3)C2=O)cc1[N+](=O)[O-]	8.9µM	n	28µM	n
COc1ccc(S(=O)(=O)NCCc2sc(-c3ccccc3)nc2C)cc1F	n	x	n	n
Cc1cc(C)c(S(=O)(=O)ON2C(=O)c3ccccc3C2=O)cc1C	0.891µM	n	25.1µM	u
CC1(c2ccccc2)CC(C)(C)N(C(=O)c2ccccc2Cl)c2ccccc21 (stereo not drawn)	n	x	28µM	n
COc1ccc(OC)c(CNC(=O)c2cc(=O)[nH]c3ccc(S(=O)(=O)N4CCCCC4C)cc23)c1 (stereo not drawn)	n	x	n	n
O=C1O[C@H]2[C@@H](OC(O)[C@@H]2O)[C@H]1O (stereo partly drawn)	x	x	x	n
COc1ccccc1NC(=O)CSCc1cc(=O)c2cccc(Cl)c2[nH]1	n	x	n	n
CCCCOc1ccc(C(=O)Nc2ccc3oc(-c4cccnc4)nc3c2)cc1	n	x	u	n
Cc1nc([N+](=O)[O-])c(Sc2nc3ccc([N+](=O)[O-])cc3[nH]2)n1Cc1ccccc1	14µM	n	u	n
O=c1[nH]c(Nc2ccccc2Cl)cc2ccccc12	x	n	n	n
COCCNC(=O)CCC1CCN(Cc2cccc(-c3ccc(C)o3)c2)CC1	40µM	n	n	n
COc1ccc(-c2csc(NC(=O)c3c(C)noc3C)n2)cc1F	n	n	40µM	n
O=C(CSc1nc2c([nH]c3ccccc32)c(=O)n1-c1ccc(Cl)cc1)N1CCCCCC1	n	x	n	n
CC(C)(C)NC(=O)[C@H]1CC[C@H]2[C@@H]3CC=C4C=C(C(=O)O)CC[C@@]4(C)[C@H]3CC[C@]12C	x	x	x	n
SMILES	Sm TGR block	RE007 growth inh	FMDV inh	TbPYK inhibitor
C=C1c2cccc(O)c2C(O)=C2C(=O)[C@]3(O)C(O)=C(C(N)=O)C(=O)C(N(C)C)C3C(O)C12 (stereo partly drawn)	x	x	n	x
Cc1cc(CN2CCC(n3nccc3NC(=O)c3ccccc3Cl)CC2)cc(C)c1O	45µM	n	n	n
CC(c1ccccc1)N1CCN(C(=O)CCl)CC1 (stereo not drawn)	45µM	n	u	n
CCCc1nc2oc3cc(OC)ccc3c(=O)c2c(=O)n1Cc1ccco1	40µM	n	n	n
Cc1ccc(S(=O)(=O)Nc2c(Cl)c(Cl)c(O)c3ccccc23)cc1	0.32µM	x	x	x
Cc1ccc(C(=O)CSc2nnnn2C(C)C)c(C)c1	n	n	14.1µM	n
COc1cc(OC)c(N(C)C(=O)c2sc3nc4n(c(=O)c3c2C)CCCCC4)cc1Cl	n	x	n	n
CC(C)Oc1ccc(C(=O)NC(=S)Nc2ccc(Cl)c(C(=O)O)c2)cc1	40µM	n	n	n
COc1ccccc1CNC(=O)C1CCN(S(=O)(=O)c2ccc3c(ccn3C)c2)CC1	n	x	n	n
Cc1cccc(N(C)C(=O)CCS(=O)(=O)c2ccc3c(c2)oc(=O)n3C)c1	40µM	x	n	n
O=[N+]([O-])c1ccc(Sc2ccccn2)nc1	n	n	n	n
CC(C)(C)C1CCC(=NNC(=O)c2cc3c(s2)CCCC3)CC1 (stereo not drawn)	n	n	n	n
c1coc(-c2ccc3ncnc(NCc4cccs4)c3c2)c1	32µM	x	x	x
Cc1c(/C(O)=C2/C(=O)C(=O)N(Cc3cccnc3)C2c2cccs2)cnn1-c1ccccc1 (stereo not drawn)	n	n	n	n
COc1cccc(-c2n[nH]c(=S)n2Cc2ccco2)c1	35µM	n	n	u
COc1ccc(-c2cc(C(=O)NCCN3CCOCC3)c3ccccc3n2)cc1	n	n	n	n
